Compound activity: PubChem BioAssay, National Center for Advancing Translational Sciences (NCATS)
In the library only some 8.9% were active in any assay of this set; here they are far more common.
HPGD block – inhibitors of human 15-hydroxyprostaglandin dehydrogenase (HPGD). Potency, µM, without a hit: at the top dose activity change, negative = inhibition, hits mostly inhibitors. 150,000 tested, 4.3% active. AID 894. purified HPGD, NADH fluorescence kinetic, PGE2 substrate; active = well fitted inhibition curve with a large enough effect, not every such curve was filed as active; inconclusive = small, poorly fitted or top-dose-only effect, or another doubt; inactive = no such curve, though single readings can be large or run the other way; note: potency is the fitted concentration of half-maximal effect
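NADH formation kinetics: reaction with 30 uM PGE2 and 1 mM NAD+ (final), 20 nM enzyme, Tris-HCl pH 8 with Tween 20, after 15 min compound preincubation at room temperature. Fluorescence change, last versus first of five reads.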
IMPase cell inh – membrane-permeable compound that blocks inositol monophosphatase; P97697; AID 901; inhibition (IP1 accumulation), % at 46.1 µM; CHO-M1 cells, IP1 accumulation, HTRF TR-FRET ratio; 120,000 tested, under 10 active; active = well fitted curve in the direction sought with a large enough effect in the signal ratio, not every such curve was filed as active; inconclusive = small, poorly fitted or top-dose-only effect, or a change in a side signal; inactive = no such curve, though single readings can be large or run the other way; the % refers to the signal ratio;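 note: cells stimulated with carbachol in lithium chloride buffer; plate controls were DMSO basal wells for no effect and reference inhibitor wells for full effect; higher means more IMPase inhibition seen as more IP1 and lower FRET ratio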
Target sequence (P97697 whole entry, looked up): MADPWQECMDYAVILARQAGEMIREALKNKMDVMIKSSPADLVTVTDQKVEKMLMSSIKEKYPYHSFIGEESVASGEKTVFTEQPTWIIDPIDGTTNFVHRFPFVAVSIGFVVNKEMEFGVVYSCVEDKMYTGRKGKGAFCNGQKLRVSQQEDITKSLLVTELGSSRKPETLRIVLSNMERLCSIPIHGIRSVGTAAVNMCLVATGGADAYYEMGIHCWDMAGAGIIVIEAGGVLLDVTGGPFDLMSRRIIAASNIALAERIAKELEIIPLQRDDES
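Measured: the HTRF emission ratio (665/620 nm) plus the 620 nm donor channel, each fitted to the Hill equation to give AC50. Cells were CHO-M1 given compounds up to 46 uM and a 30 min carbachol stimulation at 37C.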
IMPase Li cell – cell-permeable IMPase inhibitors with lithium potentiation | CHO-M1 cells, IP1 TR-FRET (IP-One), carbachol + lithium | Potency, µM (doses to about 59.4 µM), for inactives: at the top dose activity, negative = IMPase inhibition, hits mostly inhibitors | 210,000 tested, 0.35% active | AID 1457;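 note: IP1 builds up when IMPase is blocked and the TR-FRET signal falls; potency is the fitted concentration of half-maximal effect; plate controls were basal vehicle for no effect and high inhibitor control for full effect; nearly all actives have a fitted effect of over 50% in size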
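IP1 accumulation measured by competitive TR-FRET in lysed CHO-M1 cells after 30 min compound exposure at 37C, with a small lithium addition to potentiate weak responses. Hill-equation AC50 from ratio and donor-channel data.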
NPSR antagonist – antagonists of human neuropeptide S receptor cAMP signaling; CHO-NPSR cells, cAMP TR-FRET, antagonist mode; Potency, µM (top dose mostly 38.3 µM), for inactives: at the top dose activity change, negative = inhibition, hits mostly inhibitors; 220,000 tested, 1% active; note: potency is the fitted concentration of half-maximal effect; nearly all actives have a fitted effect of over 50% in size
ALDH1A1 block – blocks purified human ALDH1A1 activity. P00352. Purified ALDH1A1, NADH fluorescence, propionaldehyde substrate. Potency, µM (titrated, usually from 75.3 µM), inactives show top-dose activity, negative = inhibition, usual class: inhibitors. 220,000 tested, 7.3% active. AID 1030; active = well fitted inhibition curve with a large enough effect, not every such curve was filed as active; inconclusive = small, poorly fitted or top-dose-only effect, or another doubt; inactive = no such curve, though single readings can be large or run the other way;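 note: potency is the fitted concentration of half-maximal effect; plate controls were no enzyme wells and a reference inhibitor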
Target sequence (P00352 whole entry, looked up): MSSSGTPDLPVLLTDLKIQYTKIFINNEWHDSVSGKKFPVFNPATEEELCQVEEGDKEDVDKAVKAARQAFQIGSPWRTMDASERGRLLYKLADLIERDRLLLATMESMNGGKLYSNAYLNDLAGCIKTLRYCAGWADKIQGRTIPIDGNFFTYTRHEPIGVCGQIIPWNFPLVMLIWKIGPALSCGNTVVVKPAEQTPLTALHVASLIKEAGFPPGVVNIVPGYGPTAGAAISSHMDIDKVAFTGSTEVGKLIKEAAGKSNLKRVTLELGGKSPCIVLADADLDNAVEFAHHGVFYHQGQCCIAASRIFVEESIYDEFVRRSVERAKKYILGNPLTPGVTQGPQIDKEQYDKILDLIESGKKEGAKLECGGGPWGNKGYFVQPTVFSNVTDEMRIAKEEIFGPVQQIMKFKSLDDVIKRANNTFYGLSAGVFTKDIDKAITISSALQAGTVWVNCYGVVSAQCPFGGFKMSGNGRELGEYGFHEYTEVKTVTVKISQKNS
12-hLO inh – inhibitors of human 12-lipoxygenase (ALOX12); P18054; purified 12-hLO, xylenol orange hydroperoxide absorbance; Potency, µM (top dose mostly 57.1 µM), inactives show at the top dose activity change, negative = inhibition, usual class: inhibitors; 150,000 tested, 0.12% active; AID 1452; note: potency is the fitted concentration of half-maximal effect; nearly all actives have a fitted effect of over 55% in size
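Hydroperoxide output read as Fe(III)-xylenol orange absorbance, 573-to-405 nm ratio, after 30 min reaction with 40 uM arachidonic acid. Enzyme: 150 nM purified human 12hLO, 15 min compound preincubation; 25 mM Hepes pH 7.0, room temperature.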
Numbers without * were called inactive; [ ] = dose if it differs, or a comment. Unless noted, calls come from the whole dose curve; as a rule, active = well fitted curve in the direction sought with a large enough effect; inconclusive = small, poorly fitted or top-dose-only effect, or another doubt; inactive = no such curve, though single readings can be large; an effect the other way counts as inactive or inconclusive. Unless noted, % is set by controls: 0 for no effect and ±100 for the full control effect.

What do the screens show for `COc1ccccc1NS(=O)(=O)c1cccc(C(=O)N/N=C/c2ccc(C)o2)c1`?
IMPase Li cell: -5.1%; NPSR antagonist: -12.3%; ALDH1A1 block: -14.1%

What do the screens show for `Cc1cnc(C(=O)OCC(=O)N2c3ccccc3NC(=O)C2(C)C)cn1`?
HPGD block: -7.4%; IMPase cell inh: 0.6; IMPase Li cell: 1.4%[38.3 µM]; NPSR antagonist: -16.5%[46.1 µM]; ALDH1A1 block: 6.6%; 12-hLO inh: -1.0%

What do the screens show for `CN(Cc1ccco1)S(=O)(=O)c1ccc2c(c1)CCN2C(=O)CCC(=O)O`?
HPGD block: 14.1µM*; IMPase Li cell: -12.5%; NPSR antagonist: 5.7%; ALDH1A1 block: 10.4%; 12-hLO inh: -0.8%

What do the screens show for `O=C(Cn1c(CO)nc2ccccc21)NC1CCCCCC1`?
IMPase Li cell: 9.2%; NPSR antagonist: -5.8%; ALDH1A1 block: -2.3%

What do the screens show for `CNC(=O)OCCSCCS(=O)(=O)c1ccc(Cl)cc1`?
NPSR antagonist: -4.8%[7.67 µM]

Results for O=C(/C=C/c1cccs1)Nc1scc(-c2ccccc2)c1C(=O)O ?
IMPase Li cell: -0.4%; NPSR antagonist: -5.2%; ALDH1A1 block: 22.4µM*

What do the screens show for `Cc1nn(-c2ccccc2)c(C)c1C(=O)NCc1cccs1`?
HPGD block: inconclusive; IMPase Li cell: 1.1%; NPSR antagonist: 8.5%; ALDH1A1 block: 4.1%; 12-hLO inh: 1.2%

Results for O=C(COC(=O)c1ccccc1)NCC1CCCO1 (stereo not drawn) ?
HPGD block: -29.6%; IMPase cell inh: -10.1; IMPase Li cell: 17.7%[38.3 µM]; NPSR antagonist: 0.3%[46.1 µM]; ALDH1A1 block: -6.7%; 12-hLO inh: 2.7%

How did CCOc1ccc(C(C)(C)C)cc1S(=O)(=O)N1CCOCC1 do in these assays?
HPGD block: -3.2%; IMPase cell inh: 8.6; IMPase Li cell: 34.3%[38.3 µM]; NPSR antagonist: -18.0%[46.1 µM]; ALDH1A1 block: 3.16µM*; 12-hLO inh: -1.3%

What do the screens show for `CSC1=NSC2=NC(=O)/C(=C/c3coc4ccc(O)cc4c3=O)C(=N)N12`?
HPGD block: 22.4µM*; IMPase Li cell: 0.8%; NPSR antagonist: -20.3%; ALDH1A1 block: inconclusive; 12-hLO inh: -8.2%

Results for Cc1ccc2c(c1)sc[n+]2Cc1ccccc1 ?
HPGD block: 20µM*; IMPase cell inh: 5.7; IMPase Li cell: 2.8%[38.3 µM]; NPSR antagonist: -12.7%[46.1 µM]; ALDH1A1 block: inconclusive; 12-hLO inh: -23.9%

What do the screens show for `CCN(CC)c1ccc(C(=S)N2CCN(c3ccccc3)CC2)cc1`?
HPGD block: inconclusive; IMPase cell inh: 4.0; IMPase Li cell: 13.2%[38.3 µM]; NPSR antagonist: -14.4%[46.1 µM]; ALDH1A1 block: inconclusive; 12-hLO inh: -1.7%

How did CC(=O)O/N=C1\C(=O)N(Cc2ccc(C)cc2)c2ccccc21 do in these assays?
IMPase Li cell: -1.9%; NPSR antagonist: -16.4%; ALDH1A1 block: inconclusive

Results for COc1ccc(CN(CCC(c2ccccc2)c2ccc(OC(C)C)cc2)C(=O)CCl)cc1OC (stereo not drawn) ?
HPGD block: inconclusive; IMPase Li cell: 14.0%; NPSR antagonist: 10µM*; ALDH1A1 block: 10µM*; 12-hLO inh: -5.6%

Results for S=c1[nH]nc(-c2ccccc2)o1 ?
HPGD block: inconclusive; IMPase cell inh: inconclusive; IMPase Li cell: 11.2µM*; NPSR antagonist: -16.9%[46.1 µM]; ALDH1A1 block: inconclusive; 12-hLO inh: 1.2%

How did O=C1C=C(c2ccccc2)C[C@H](c2cccs2)[C@H]1n1nnc([N+](=O)[O-])n1 do in these assays?
HPGD block: -19.7%; IMPase cell inh: 5.3; IMPase Li cell: 7.1%; NPSR antagonist: -13.0%[46.1 µM]; ALDH1A1 block: 10µM*; 12-hLO inh: -9.1%

How did COc1ccc(CCC(C)Nc2cccc(F)c2)cc1 (stereo not drawn) do in these assays?
HPGD block: -18.3%; IMPase cell inh: 5.4; IMPase Li cell: 17.9%[38.3 µM]; NPSR antagonist: -18.2%[46.1 µM]; ALDH1A1 block: 10µM*; 12-hLO inh: -1.7%

What do the screens show for `N#CCCN1CCN(C(=S)c2ccc(-c3cc(Cl)ccc3Cl)o2)CC1`?
HPGD block: -13.8%; IMPase cell inh: 5.9; IMPase Li cell: 18.0%[38.3 µM]; NPSR antagonist: inconclusive; ALDH1A1 block: inconclusive; 12-hLO inh: -11.0%

How did CCC1CCCCN1C(=S)NC(=O)c1ccc([N+](=O)[O-])cc1 (stereo not drawn) do in these assays?
HPGD block: -17.1%; IMPase Li cell: 1.1%; NPSR antagonist: -11.3%; ALDH1A1 block: 35.5µM*; 12-hLO inh: -5.5%

Results for Fc1ccc(-c2csc(NC3=NCCC3)n2)cc1 ?
IMPase Li cell: 7.2%; NPSR antagonist: 1.3%; ALDH1A1 block: -7.6%

What do the screens show for `Cc1ccccc1N1CCN(C(=O)c2ccc(Oc3ccc(C(F)(F)F)cn3)cc2)CC1`?
HPGD block: -13.2%; IMPase cell inh: -7.0[1.84 µM]; IMPase Li cell: 31.9%[38.3 µM]; NPSR antagonist: -16.5%[46.1 µM]; ALDH1A1 block: -2.4%; 12-hLO inh: 0.5%

Results for O=C(NCCN1C(=O)S/C(=C\c2ccc(Cl)c(Cl)c2)C1=O)c1ccc2c(c1)C(=O)N(Cc1ccncc1)C2=O ?
HPGD block: -18.1%; IMPase Li cell: 7.0%; NPSR antagonist: -5.8%; ALDH1A1 block: -0.3%; 12-hLO inh: -0.3%

What do the screens show for `Cc1cc(C)c(C#N)c(SCc2nc3ccccc3c(=O)[nH]2)n1`?
IMPase Li cell: 12.4%; NPSR antagonist: 11.8%; ALDH1A1 block: inconclusive

What do the screens show for `CCOC(=O)c1sc2ncn(/N=C/c3cccnc3)c(=O)c2c1C`?
HPGD block: -28.3%; IMPase cell inh: -1.6; IMPase Li cell: 48.2%[38.3 µM]; NPSR antagonist: 8.9%[46.1 µM]; ALDH1A1 block: 0.0708µM*; 12-hLO inh: -3.9%

How did CCCn1c2ccccc2c2nnc(SCC(=O)OC)nc21 do in these assays?
IMPase cell inh: 0.1; NPSR antagonist: -9.6%[46.1 µM]; ALDH1A1 block: 14.1µM*; 12-hLO inh: -4.2%

How did COc1ccc(C(=O)NC(=S)NNC(=O)CNC(=O)C2CCCCC2)cc1 do in these assays?
IMPase Li cell: 4.7%; NPSR antagonist: -8.3%; ALDH1A1 block: 22.4µM*

What do the screens show for `CC(C)C[C@H](NC(=O)c1[nH]cnc1C(=O)N[C@@H](C)C(=O)OC(C)(C)C)C(=O)OCc1ccccc1`?
NPSR antagonist: -36.8%

Results for Cc1c(C(=O)O)cccc1-n1c(C)cc(C=O)c1C ?
IMPase Li cell: -0.5%; NPSR antagonist: 10.5%; ALDH1A1 block: 22.4µM*

How did CC(C)(C)OC(=O)N1CCC[C@H]1c1nnc(SC/C=C/c2ccccc2)o1 do in these assays?
IMPase cell inh: 12.5; NPSR antagonist: -24.4%[46.1 µM]; ALDH1A1 block: 22.4µM*; 12-hLO inh: -7.1%
